This is a sample that favours compounds with a hit; in the whole collection about 5.3% have one here.
HIF activator – HIF pathway transcriptional activation. U2OS HRE-luciferase reporter, luminescence; normalized: DMSO 0%, desferrioxamine 100%. activation, % at 7.5 µM (by protocol). hit rate 0.32% among 300,000. AID 1910;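 active means mean activation of at least 10% of the iron chelator positive control signal, with at least half of replicates also reaching 10%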
ALR H2O2 inh – inhibitors of human sulfhydryl oxidase ALR; hit rate 3.8% among 290,000; P55789; purified ALR, DTT oxidation, H2O2 HRP-luminol luminescence; inhibition, % (no concentration beside the values);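 active means mean replicate inhibition above about 79%, with every replicate also reaching it, limit read from the data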
Target sequence (P55789 whole entry, looked up): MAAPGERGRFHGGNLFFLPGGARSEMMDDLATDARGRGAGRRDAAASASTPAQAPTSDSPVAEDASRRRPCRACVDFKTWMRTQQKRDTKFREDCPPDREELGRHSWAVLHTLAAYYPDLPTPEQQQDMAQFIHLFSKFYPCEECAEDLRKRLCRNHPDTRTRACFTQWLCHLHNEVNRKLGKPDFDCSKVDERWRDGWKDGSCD
Mot1-301 SUMO – blocks SUMOylation pathway, rescuing yeast Mot1-301 growth; growth rescue, % at 18.8 µM; S. cerevisiae Mot1-301 growth rescue, ATP luminescence, 38.5C; percent above DMSO median, 100 means doubled; hit rate 1% among 320,000; AID 2716;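 active means every valid replicate shows activation above 250% relative to neutral control wells; inactive means the rest, any valid replicate at or below 250%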;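 further: OY570 slx delta 5 strain wells were the positive control but not used for scaling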
PfM18AAP inh – PfM18AAP enzyme inhibition | recombinant PfM18AAP, H-Glu-NHMec fluorogenic cleavage | inhibition, % at 7.35 µM | hit rate 1.2% among 290,000;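 active means inhibition above the campaign mean inhibition over all tested compounds plus 3 SD, cut at about 28% in these data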;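 further: 0% = plate median of test compound wells and 100% = 2 mM ZnCl2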
Yeast Mot1 SUMO – SUMO pathway inhibitors in yeast Mot1-301 growth; growth activity, percent, % at 42 µM; shares compounds with Mot1-301 SUMO; AID 493004; S. cerevisiae Mot1-301 galactose growth, ATP luminescence, 24 h; -100 = growth of slx-deleted rescue strain; 2,300 tested, under 10 active;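 active means Signal drops as the depositor expects, and the fitted half-maximal dose is no more than ten times the top valid tested dose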;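 further: more negative values mean stronger growth rescue toward the control strain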
Numbers without * were called inactive; / = not tested or not shown; + = active, no number; [ ] = another dose, or the depositor's remark.

SMILES | HIF activator | ALR H2O2 inh | Mot1-301 SUMO | PfM18AAP inh | Yeast Mot1 SUMO
CN(C)CCCCOc1ccccc1F | 0 | 1 | -13 | 0 | /
Cc1[nH]c(C)c(S(=O)(=O)NCC(C)c2ccccc2)c1C(=O)N1CCCCC1 (stereo not given) | 1 | 5 | 497* | 2 | 0
O=C(Nc1ccc(Cl)cc1)N1CCC(c2nc(-c3ccc(F)cc3)no2)CC1 | 1 | -1 | + | 3 | 0
Cc1ccc(-c2nc3c(=O)n(-c4ccccc4)c4c(c(=O)n(C)c(=O)n4C)c3o2)cc1 | 0 | -3 | 796* | -1 | 1
Cc1ccc(CN(C)C(=O)c2ccc3c(c2)NC(=O)CS3)o1 | -1 | -13 | 364* | 5 | 0
O=C(NCc1ccccc1)c1cccc(COc2ccc(Cl)cc2)c1 | -31 | -2 | + | 0 | 1
Cc1ccc(S(=O)(=O)Oc2ccc(/C=C3\N=C(c4cccc(C)c4)OC3=O)cc2)cc1 | 1 | 1 | + | 2 | 0
O=C1CC(N(CCc2ccccc2)C(=S)Nc2ccccc2)C(=O)N1c1ccc(F)cc1 (stereo not given) | 0 | -10 | 700* | -6 | 0
Cc1cc(C(=O)NCc2ccc(F)cc2)n(-c2ccccc2)n1 | 0 | / | -10 | -4 | /
S=C(c1ccc(N2CCOCC2)cc1)N1CCCCC1 | -41 | 87* | 367* | -3 | 0
CSc1ccc(-c2nc(CN(C)C3CCOC3)c(C)o2)cc1 (stereo not given) | 3 | -19 | 18 | -3 | /
O=C(COc1ccc([N+](=O)[O-])cc1)Nc1ccc(C(=O)NCc2cccnc2)cc1 | 0 | 4 | 481* | -1 | 0
CC(C)C1=CC2=CCC3C(C)(C(=O)O)CCCC3(C)C2CC1 (stereo not given) (tested in a mixture with another compound) | 0 | / | 63 | 7 | /
c1ccc(-c2cc3ccccc3cn2)cc1 | / | 1 | 372* | / | -1
CCOC(=O)C(NC(=O)c1ccccc1)(N1CCOCC1)C(F)(F)F (stereo not given) | 1 | -2 | + | 2 | 0
COc1ccc(CN2C(=O)C(=O)N(CC(N)=O)C2=O)cc1 | 0 | 9 | 719* | -3 | 0
COC(=O)c1ccc2[nH]c(C)cc(=O)c2c1 | 0 | -6 | -1 | 5 | /
O=c1[nH]c(/C=C\c2ccc(O)c(Cl)c2)nc(O)c1[N+](=O)[O-] | 1 | 28 | -3 | 23 | /
O=C(COC(=O)c1ccc([N+](=O)[O-])o1)Nc1ncc(Cl)cc1Cl | / | -32 | 848* | / | -1
CC(NC(=O)c1ccccc1)C(=O)OCn1nnc2ccccc2c1=O (stereo not given) | / | -4 | -4 | / | /
COc1cccc(CNC(=O)COC(=O)c2cc([N+](=O)[O-])ccc2N2CCCC2)c1 | / | / | -11 | / | /
C=CCn1c(Cc2ccccc2)nc2c(cnn2-c2ccccc2)c1=O | 1 | -11 | 3 | 3 | /
CC(NC(=O)C1CCCN(S(=O)(=O)N2CCOCC2)C1)c1ccccc1 (stereo not given) | -1 | -9 | 368* | -1 | 0
NC(=O)NC(=O)CSc1nc(C2CCCCC2)n(-c2ccccc2)n1 | 0 | 1 | 685* | -8 | 0
Clc1ccc(-c2nnc(Sc3nc4ccccc4o3)c3ccccc23)cc1 | 0 | 5 | -2 | -3 | /
SMILES | HIF activator | ALR H2O2 inh | Mot1-301 SUMO | PfM18AAP inh | Yeast Mot1 SUMO
COc1ccc2c(c1)c(CC(=O)OCC(N)=O)c(C)n2C(=O)c1ccc(Cl)cc1 | 0 | -1 | 674* | -2 | 0
CN1CCN(NC(=O)/C=C/c2ccc(C(C)(C)C)cc2)CC1 | 0 | 12 | 33 | -1 | /
Cc1ccccc1C(=O)NN(C)c1nc2ccccc2nc1C(F)(F)F | 0 | -2 | + | 5 | 1
O=C(CNS(=O)(=O)c1ccc(Cl)cc1)NC1CCCCC1 | / | 5 | 14 | / | /
N#Cc1cc2c(nc1SCc1cccnc1)CCC2 | 0 | 16 | + | -1 | 0
O=C(COc1ncnc2ccccc12)Nc1ccc(S(=O)(=O)N2CCOCC2)cc1 | 0 | -8 | 28 | -7 | /
COc1ccc(C)cc1S(=O)(=O)N1CCC(C(=O)NC2CCCC2)CC1 | 0 | -10 | 65 | 1 | /
Cc1ccccc1C(=O)NNC(=S)Nc1cccc(C(F)(F)F)c1 | / | / | 405* | -13 | 0
Cc1cc(C#Cc2c(-c3ccccc3)n(C)c3ccccc23)ccc1F | 0 | 4 | 716* | -5 | 0
C=CCN1C(=S)CC(c2ccccc2)=Nc2ccccc21 | -1 | -4 | 22 | -2 | /
CO/N=C/c1ccc(Oc2ccc([N+](=O)[O-])cc2[N+](=O)[O-])c(OC)c1 | 1 | / | 9 | 6 | /
O=C(CCc1ccncc1)N1CCCC(Nc2ccc(F)cc2)C1 (stereo not given) | 1 | 56 | -7 | 3 | /
O=C(Nc1ccc(O)cc1C(=O)O)c1ccc2c(c1)C(=O)N(Cc1ccco1)C2=O | 0 | 54 | 10 | -11 | /
CC(C)(C)c1csc(SCC(=O)Nc2ccc(Cl)cn2)n1 | -1 | -5 | -10 | -4 | /
CC(NC(=O)C12CC3CC(CC(O)(C3)C1)C2)c1ccccc1 (stereo not given) | 1 | 2 | 409* | -3 | -1
CC(C)N(C(=O)CSc1nc2ccccc2n1Cc1ccccc1)C(C)C | -1 | / | 0 | 1 | /
Oc1c(Br)cc(Br)cc1C=Nc1ccc2[nH]ncc2c1 | 0 | 0 | 360* | 21 | -1
CCSc1nnc(NC(=O)CSc2nnc(-c3c[nH]c4ccccc34)n2CC)s1 | 0 | -1 | -1 | -1 | /
CCOc1ccc(CCNC(=O)c2nnn(CC(=O)Nc3c(C)cc(C)cc3C)c2N)cc1OCC | 1 | -2 | -6 | -2 | /
CCOC(=O)c1ccccc1NC(=O)C1CC(=O)N(C2CCCCC2)C1 (stereo not given) | -1 | / | 385* | 2 | -1
C=CCNc1nnc(SC2CC(=O)N(c3ccc(OCCC)cc3)C2=O)s1 (stereo not given) | 0 | 7 | + | -56 | -2
CC(C)CCNC(=O)Nc1ccc2c(c1)N(C)C(=O)CS2 | 1 | 1 | + | -10 | 0
COc1ccc(OC)c(NC(=O)CN(C)S(=O)(=O)c2ccc(Cl)cc2)c1 | 0 | -3 | 415* | -1 | 0
Cc1cc(C)n2c(SCC(C)C)nnc2n1 | 0 | 0 | 770* | -5 | -1
CCC(C(=O)Nc1cccnc1)c1ccccc1 (stereo not given) | -17 | -3 | 422* | -4 | 1
SMILES | HIF activator | ALR H2O2 inh | Mot1-301 SUMO | PfM18AAP inh | Yeast Mot1 SUMO
CN1CCN(C(=O)CCN2C(=O)/C(=C/c3ccccc3Cl)SC2=S)CC1 | 0 | -4 | 378* | 16 | -1
Cn1c(CCC(=O)O)nc2cc(S(=O)(=O)N3CCCCC3)ccc21 | / | -6 | 3 | / | /
O=C(NCc1cccnc1)Nc1cccc(NC(=O)NCc2cccnc2)c1 | 0 | -19 | 12 | 2 | /
Cc1ccc2c(c1)Oc1ccc([N+](=O)[O-])cc1C(=O)N2 | 0 | -6 | 1 | -6 | /
O=C(c1cnn(C(=O)c2ccccc2F)c1)c1ccccc1O | / | 18 | 250 | / | /
C[C@H](N)c1nnc(SCc2c(Cl)cccc2Cl)o1 | -1 | -5 | 20 | -5 | /
OCCc1c[nH]c2cc(F)ccc12 | 0 | 7 | 566* | -4 | 0
CCO[C@H]1OC(C(=O)N2CCN(Cc3ccc4c(c3)OCO4)CC2)=C[C@@H](C)[C@@H]1CCCO | 0 | 0 | -2 | -5 | /

Screening data as filed in PubChem BioAssay.
